Source: PubChem BioAssay AID2546 (National Center for Advancing Translational Sciences (NCATS), 2010)
The campaign covered roughly 310,000 compounds. About 11,000 (3.5%) were called active. Roughly 8% stayed inconclusive and do not appear here. The call rests on the fitted dose curve; in most records, active means well fitted inhibition curve with a large enough effect; inconclusive means small, poorly fitted or top-dose-only effect, or effect the other way; inactive means flat fitted curve, though single readings scatter. Shown is part of a subset that was picked to be rich in actives. A call without a number means that no potency is given here.

test: VP16 counterscreen qHTS for inhibitors of ROR gamma transcriptional activity; conditions: Drosophila S2 Gal4-VP16 UAS-luciferase, luminescence, 20 h; series mostly up to 53.6 µM;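 further: Gal4-VP16 expression switched on by copper sulfate through the metallothionein promoter; nearly all actives have a fitted effect of over 50% in size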
Potency means the concentration at half of the fitted maximal effect.

Row | SMILES | Potency
1 | O=C(NCc1ccc2c(c1)OCO2)c1cc(F)c(F)cc1Cl | inactive
2 | CCC1(C)Cc2c(sc3nc(SC)[nH]c(=O)c23)CO1 (stereo unspecified) | inactive
3 | O=C(NCCCn1ccnc1)Nc1ccc(Cl)cc1Cl | inactive
4 | CN(Cc1nc2ccccc2s1)C(=O)c1ccc(F)cc1 | inactive
5 | CC(C)[C@@H]1COC(c2cccc(C3=N[C@H](C(C)C)CO3)c2)=N1 | inactive
6 | CCNC(=S)Nc1cccc(Cl)c1C | 17.8 µM (active)
7 | O=C1C=C(c2ccc(Cl)cc2)C(=O)N1Nc1ccccc1 | 3.98 µM (active)
8 | COC(=O)c1ccc(CN2CCCC(C(=O)Nc3cccc(-n4cnnn4)c3)C2)cc1 (stereo unspecified) | inactive
9 | CC(=O)N1CCN(c2ccc(NCc3ccc(C(C)C)cc3)cc2)CC1 | 1.12 µM (active)
10 | CC1CCN(C(=O)CCNC(=O)c2ccccc2)CC1 | inactive
11 | COc1cc(C(=O)NC2CCN(Cc3ccccc3)CC2)cc(Cl)c1OC(C)C | inactive
12 | O=C(CN1CCC(NC(=O)Nc2ccccc2)CC1)Nc1cccc([N+](=O)[O-])c1 | inactive
13 | O=C(Nc1ccccc1)OCc1cc(-c2ccc(Cl)cc2)on1 | inactive
14 | Cc1cccc(-n2ncc(Cl)c(Cl)c2=O)c1 | 14.1 µM (active)
15 | Cc1ccc(/C=C2/SC(=S)N(CCC(=O)NCCCN3CCOCC3)C2=O)cc1 | inactive
16 | COCn1c(C(O)c2ccccc2)cc2ccccc21 (stereo unspecified) | inactive
17 | C/C(=N\Nc1nc2ccccc2[nH]1)c1cccs1 | 6.31 µM (active)
18 | Cc1ccc(NC(=S)NCc2ccccc2Cl)c(C)c1 | 5.01 µM (active)
19 | COc1ccccc1C(=O)NC(=S)Nc1ccccc1N1CCCCC1 | 10 µM (active)
20 | CNC[C@H](CC1CCCCC1)NC[C@H](NCCC1CCCC1)[C@H](C)O | inactive
21 | CC(C)c1ccc(C2C(C(=O)c3ccco3)=C(O)C(=O)N2CC2CCCO2)cc1 (stereo unspecified) | inactive
22 | Cc1ccc(OCCCC(=O)Nc2ccc(S(=O)(=O)Nc3cc(C)nc(C)n3)cc2)cc1 | inactive
23 | O=C(Cc1cccc2ccccc12)NCCC1=CCCCC1 | inactive
24 | Cn1nccc1C(=O)N1CCCC(C(=O)c2ccc(Oc3ccccc3)cc2)C1 (stereo unspecified) | inactive

Row | SMILES | Potency
25 | CCOc1ccc(NC(=O)CCC(=O)N/N=C/c2ccc([N+](=O)[O-])s2)cc1 | inactive
26 | COc1ccccc1NC(=O)c1ccc(N2CC3CC(C2)c2cccc(=O)n2C3)c(NC(=O)c2cccnc2)c1 (stereo unspecified) | inactive
27 | COc1cc(/C=N/O)ccc1OCc1ccc([N+](=O)[O-])cc1 | inactive
28 | CC(C)c1cc(C(=O)N/N=C/C(Br)=C/c2ccccc2)n[nH]1 | inactive
29 | O=C(NC(=S)N1CCN(Cc2ccccc2)CC1)c1ccccc1 | 3.55 µM (active)
30 | Cc1cccc(C)c1OCCN1CCOCC1 | inactive
31 | CC(=O)N1c2ccc(S(=O)(=O)NCCC(=O)N(C)C3CCCCC3)cc2CC1C (stereo unspecified) | inactive
32 | Cc1cccc(-c2nc(CS(=O)CC(=O)NC(C)CCc3ccccc3)c(C)o2)c1 (stereo unspecified) | inactive
33 | CCOC(=O)c1ccc(NC(=O)Cn2cnc3cc(C)c(C)cc32)cc1 | 7.08 µM (active)
34 | CCC(=O)Nc1ccc2nn(-c3ccc(F)cc3)nc2c1 | inactive
35 | Cc1ccc(NC(=O)c2cc3ccccc3o2)cc1 | inactive
36 | Cc1ccnc(SCC(N)=O)n1 | inactive
37 | COc1ccc(CNC(=O)CN(C(=O)c2csnn2)c2cnc3ccccc3c2)cc1 | inactive
38 | Oc1ccccc1C1=NN(c2ccccc2)C(c2ccccc2)C1 (stereo unspecified) | inactive
39 | CC(=O)C1(C)N(O)C(C)(C)C(c2cccs2)=[N+]1[O-] (stereo unspecified) | 10 µM (active)
40 | COc1ccc(C(=O)CSc2nnc(-c3ccco3)o2)cc1 | inactive
41 | S=c1[nH]nc(-c2ccco2)n1/N=C/c1ccccc1 | inactive
42 | Cc1cc(-c2nnc(SCC(=O)Nc3ccc(S(N)(=O)=O)cc3)n2N)n[nH]1 | inactive
43 | CC(=O)NC(=O)c1ccccc1O | inactive
44 | Cc1ccc(C(=O)NCCNC(=O)c2ccccc2)cc1 | inactive
45 | COC(=O)C1(O)CC(C(C)C)=NN1C(=O)c1ccc(Cl)cc1 (stereo unspecified) | inactive
46 | Cc1ccsc1/C=N/Nc1ccc(Cl)nn1 | inactive
47 | Cc1nc2ccccc2cc1OCc1ccc(F)cc1 | 6.31 µM (active)
48 | COC(=O)[C@]1(S(=O)(=O)c2ccccc2)C[C@@H]2ON=C(c3ccc(OC)cc3)[C@@H]2C1 | inactive

Row | SMILES | Potency
49 | C=CCCN(C(Cc1ccccc1)C(=O)OC)S(=O)(=O)c1cc(Br)ccc1Br (stereo unspecified) | inactive
50 | C[C@]12CC[C@@H]3c4ccc(O)cc4C[C@@H](CCCCCCCCCS(=O)CCCC(F)(F)C(F)(F)F)C3[C@@H]1CC[C@@H]2O (stereo partly specified) | inactive
51 | CC(=O)Nc1cccc([N+](=O)[O-])c1 | inactive
52 | COc1ccc2nc(NC(=O)NC3CCCCC3)sc2c1 | inactive
53 | Cc1cc(S(=O)(=O)NCc2ccccn2)c(Cl)cc1Cl | 5.62 µM (active)
54 | O=C(NCCOCc1ccc(Cl)cc1)c1ncn[nH]1 | inactive
55 | c1coc(CNc2ncnc3ccccc23)c1 | 10 µM (active)
56 | CN(c1ccc2nc3ccccc3c(=O)n2n1)C1CCCCC1 | 1.12 µM (active)
57 | COc1ccc(CNC(=O)/C(C#N)=C/c2cccc(OC)c2OC)cc1 | inactive
58 | O=C(O)C1CC=CCC1C(=O)Nc1ccccc1C(=O)N1CCN(c2ccccc2)CC1 (stereo unspecified) | inactive
59 | O=C(C[C@H]1C(=O)N(c2ccc(F)c(F)c2)C[C@@H]1Cc1ccccc1)Nc1ccccc1 | inactive
60 | CC(=O)c1c(C)[nH]c(C(=O)COC(=O)c2cccc(S(=O)(=O)N(C)c3ccccc3)c2)c1C | 5.62 µM (active)
61 | Cc1ccc(Oc2ccc(N)cc2)cc1 | inactive
62 | COc1ccc(C(=O)NNC(=S)NC(=O)c2ccccc2)cc1 | 8.91 µM (active)
63 | Cc1cc(N2CCN(C)CC2)nc2ccc(NC(=S)N3CCOCC3)cc12 | inactive
64 | COc1ccc2ccccc2c1/C=N/NC(=O)c1cc(C)[nH]n1 | inactive
65 | Cc1ccc(NC2CCCN(C(=O)CCc3cn[nH]c3)C2)cc1C (stereo unspecified) | inactive
66 | CC(C)CC(=O)c1c[nH]c(C(=O)NCc2ccccc2)c1 | inactive
67 | CN(C)CCN(C(=O)C1=COCCO1)c1nc2ccc(Cl)cc2s1 | inactive
68 | Fc1ccc(/C=N/Nc2nc(-c3cccnc3)nc3ccccc23)cc1 | inactive
69 | CC1(C)Cc2c(sc(NC(=O)C(=O)N3CCOCC3)c2C#N)CO1 | inactive
70 | Cc1ccccc1NC(=O)Nc1ccccc1N1CCCCC1 | inactive
71 | O=C1CCN(CCc2ccccc2)CCN1CCOc1ccccc1 | inactive
